PubChem BioAssay (NCI)
This is part of a sample that, as a whole, favours compounds with a hit. Of some 83,000 tested, about 20% had one in any assay.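 Values shown are percent growth following 48 h exposure of cells in 96-well plates to a single concentration of compound; below 10 was considered active.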 Active and inactive are the calls of the source.

Legend:
Experiment in all cases: NCI-60 one-dose screen, 48 h (100 = growth as untreated, 0 = no growth, -100 = all killed)
EKVX NSCLC = details: 10 µM unless noted
SN12C renal = details: 10 µM unless noted
UO-31 renal = details: 10 µM unless noted
TK-10 renal = details: 10 µM unless noted
ACHN renal = details: 10 µM unless noted
A498 renal = details: 10 µM unless noted
CCRF-CEM leukemia = details: 10 µM unless noted
OVCAR-8 ovarian = details: 10 µM unless noted
OVCAR-5 ovarian = details: 10 µM unless noted
OVCAR-4 ovarian = details: 10 µM unless noted
SK-OV-3 ovarian = details: 10 µM unless noted
IGROV1 ovarian = details: 10 µM unless noted
OVCAR-3 ovarian = details: 10 µM unless noted
HS 578T breast = details: 10 µM
NCI/ADR-RES ovarian = details: 10 µM unless noted
MOLT-4 leukemia = details: 10 µM unless noted
SR leukemia = details: 10 µM unless noted
RPMI-8226 leukemia = details: 10 µM unless noted

Measured: growth

CC(=O)[C@@]1(O)[C@H](C)C[C@H]2[C@@H]3C=C(C)C4=Cc5c(cnn5-c5ccccc5)C[C@]4(C)[C@H]3[C@@H](O)C[C@@]21C
active: UO-31 renal -4.99% | A498 renal -16.8% | CCRF-CEM leukemia -28% | IGROV1 ovarian -16.8% | OVCAR-3 ovarian 8.02% | HS 578T breast 5.32%
inactive: EKVX NSCLC 13.2% | SN12C renal 41.3% | TK-10 renal 34.5% | ACHN renal 42.3% | OVCAR-8 ovarian 37.3% | OVCAR-5 ovarian 40.6% | OVCAR-4 ovarian 56.5% | SK-OV-3 ovarian 38.7% | NCI/ADR-RES ovarian 27.1%

Cc1cc(O)ccc1C1=NN(c2ccc(S(N)(=O)=O)cc2)C(=O)CC1
active: A498 renal -2.97% | IGROV1 ovarian -9.76%
inactive: EKVX NSCLC 52.6% | SN12C renal 70.7% | UO-31 renal 65.4% | TK-10 renal 114% | ACHN renal 77.6% | CCRF-CEM leukemia 46.2% | OVCAR-8 ovarian 50.1% | OVCAR-5 ovarian 93% | OVCAR-4 ovarian 59.2% | SK-OV-3 ovarian 64.9% | HS 578T breast 18.8% | NCI/ADR-RES ovarian 22.4%

CCOC(=O)C(=CNc1ccccc1Cl)C(=O)OCC
inactive: EKVX NSCLC 106% | SN12C renal 101% | UO-31 renal 89.1% | TK-10 renal 99.3% | ACHN renal 79.2% | CCRF-CEM leukemia 85.8% | OVCAR-8 ovarian 91.4% | OVCAR-5 ovarian 100% | OVCAR-4 ovarian 91.7% | SK-OV-3 ovarian 113% | IGROV1 ovarian 91.1% | HS 578T breast 129% | NCI/ADR-RES ovarian 91.4%
active: A498 renal 5.74%

Cc1n(Cc2ccc3ccccc3n2)cc[n+]1Cc1ccc2ccccc2n1
inactive: EKVX NSCLC 80.7% | SN12C renal 77.9% | UO-31 renal 87.3% | TK-10 renal 80.8% | ACHN renal 103% | A498 renal 88.5% | CCRF-CEM leukemia 76.2% | MOLT-4 leukemia 98.3% | SR leukemia 48.8% | RPMI-8226 leukemia 24.6% | OVCAR-8 ovarian 97.9% | OVCAR-4 ovarian 24.1% | SK-OV-3 ovarian 91.1% | IGROV1 ovarian 64.4% | OVCAR-3 ovarian 54.8% | HS 578T breast 92.1% | NCI/ADR-RES ovarian 98.7%

O=C(C(=O)c1cccnc1)c1cccnc1
inactive: EKVX NSCLC 110% | SN12C renal 107% | UO-31 renal 105% | TK-10 renal 158% | ACHN renal 110% | A498 renal 55.6% | CCRF-CEM leukemia 120% | OVCAR-5 ovarian 100% | OVCAR-4 ovarian 101% | SK-OV-3 ovarian 136% | IGROV1 ovarian 31% | OVCAR-3 ovarian 87.7% | HS 578T breast 99% | NCI/ADR-RES ovarian 97.5%

Clc1ccc2c(c1)-n1cccc1C(c1ccc3ccccc3c1)=NC2
inactive: EKVX NSCLC 99.5% | SN12C renal 124% | UO-31 renal 64.8% | TK-10 renal 185% | ACHN renal 91.7% | CCRF-CEM leukemia 84.6% | OVCAR-8 ovarian 102% | OVCAR-5 ovarian 98.4% | OVCAR-4 ovarian 84.2% | SK-OV-3 ovarian 94.5% | IGROV1 ovarian 61.4% | OVCAR-3 ovarian 86.1% | HS 578T breast 110% | NCI/ADR-RES ovarian 77.8%

CC(=O)OC1Oc2ccccc2-c2oc3nc(=N)n(C)c-3cc21 (stereo not given)
inactive: EKVX NSCLC 122% | SN12C renal 108% | UO-31 renal 88.6% | TK-10 renal 155% | ACHN renal 110% | A498 renal 138% | CCRF-CEM leukemia 77% | OVCAR-8 ovarian 98.6% | OVCAR-5 ovarian 107% | OVCAR-4 ovarian 104% | SK-OV-3 ovarian 104% | IGROV1 ovarian 102% | HS 578T breast 143% | NCI/ADR-RES ovarian 96%

Cc1cccc(C(=O)O)n1
active: RPMI-8226 leukemia -8.6%
inactive: EKVX NSCLC 93.9% | SN12C renal 102% | UO-31 renal 72.3% | TK-10 renal 109% | ACHN renal 102% | A498 renal 116% | MOLT-4 leukemia 94.2% | SR leukemia 120% | OVCAR-8 ovarian 74.4% | OVCAR-5 ovarian 100% | OVCAR-4 ovarian 101% | SK-OV-3 ovarian 119% | IGROV1 ovarian 72% | OVCAR-3 ovarian 115% | HS 578T breast 118% | NCI/ADR-RES ovarian 107%

CC(C)NCCCCCNc1cc(O)cc2cccnc12
inactive: SN12C renal 59% | UO-31 renal 88.4% | TK-10 renal 124% | ACHN renal 102% | A498 renal 79.1% | CCRF-CEM leukemia 94.3% | MOLT-4 leukemia 16% | SR leukemia 22.5% | RPMI-8226 leukemia 66.6% | OVCAR-5 ovarian 98.8% | SK-OV-3 ovarian 65.6% | IGROV1 ovarian 32.2% | OVCAR-3 ovarian 28.3% | HS 578T breast 88.8% | NCI/ADR-RES ovarian 100%
active: EKVX NSCLC -8.81% | OVCAR-4 ovarian -5.19%

Cc1ccc(NC(=O)c2nc(S(C)(=O)=O)oc2-c2ccc(F)cc2)cc1Nc1ccc2ncn(C)c(=O)c2c1
inactive: EKVX NSCLC 72.7% | SN12C renal 67.7% | UO-31 renal 72.5% | TK-10 renal 90.8% | ACHN renal 48.4% | A498 renal 130% | CCRF-CEM leukemia 16.3% | RPMI-8226 leukemia 19.3% | OVCAR-8 ovarian 30.6% | OVCAR-5 ovarian 102% | OVCAR-4 ovarian 104% | SK-OV-3 ovarian 107% | IGROV1 ovarian 61.4% | HS 578T breast 106% | NCI/ADR-RES ovarian 96.2%
active: MOLT-4 leukemia -5.15% | SR leukemia -12.5% | OVCAR-3 ovarian -58.5%

Cc1nc([C@H]2CC[C@H]3[C@@H]4CCC5=CC(=O)CC[C@]5(C)[C@H]4CC[C@]23C)cs1
inactive: EKVX NSCLC 42.2% | SN12C renal 84.1% | UO-31 renal 76.3% | TK-10 renal 103% | ACHN renal 68.6% | A498 renal 74.4% | CCRF-CEM leukemia 40.7% | OVCAR-8 ovarian 47.9% | OVCAR-5 ovarian 91.4% | OVCAR-4 ovarian 27.4% | SK-OV-3 ovarian 85.3% | IGROV1 ovarian 109% | OVCAR-3 ovarian 95.9% | HS 578T breast 104% | NCI/ADR-RES ovarian 43.7%

CNC(=O)c1cc(Oc2ccc(NC(=O)c3nc(S(C)(=O)=O)n(C)c3-c3ccc(F)cc3)cc2)ccn1
inactive: EKVX NSCLC 71.2% | SN12C renal 54.9% | UO-31 renal 47.9% | TK-10 renal 68.5% | ACHN renal 45.8% | A498 renal 38% | CCRF-CEM leukemia 85% | MOLT-4 leukemia 62.4% | SR leukemia 60.2% | RPMI-8226 leukemia 55.6% | OVCAR-8 ovarian 75.8% | OVCAR-5 ovarian 104% | OVCAR-4 ovarian 67.1% | SK-OV-3 ovarian 58.9% | IGROV1 ovarian 54.3% | OVCAR-3 ovarian 69.6% | HS 578T breast 76.9% | NCI/ADR-RES ovarian 77.8%

CCCc1n(Cc2ccc3ccccc3n2)cc[n+]1Cc1ccc2ccccc2c1
inactive: EKVX NSCLC 41.6% | UO-31 renal 73.8% | ACHN renal 81.7% | OVCAR-8 ovarian 10.8% | HS 578T breast 24.4% | NCI/ADR-RES ovarian 95.7%
active: SN12C renal -0.216% | TK-10 renal -4.74% | A498 renal -3.21% | CCRF-CEM leukemia 9.37% | MOLT-4 leukemia -1.31% | SR leukemia -0.784% | RPMI-8226 leukemia -7.06% | OVCAR-5 ovarian 5.17% | OVCAR-4 ovarian 5.87% | SK-OV-3 ovarian 0.843% | IGROV1 ovarian 3.66% | OVCAR-3 ovarian -4%

Cc1n(Cc2ccc3ccccc3n2)cc[n+]1Cc1ccc2ccccc2c1
inactive: EKVX NSCLC 48.3% | UO-31 renal 81% | TK-10 renal 37.8% | ACHN renal 88.5% | CCRF-CEM leukemia 16.3% | SR leukemia 11.6% | OVCAR-8 ovarian 11.9% | HS 578T breast 24.4% | NCI/ADR-RES ovarian 98.7%
active: SN12C renal 1.98% | A498 renal -2.15% | MOLT-4 leukemia 5.13% | RPMI-8226 leukemia -3.22% | OVCAR-5 ovarian 9.08% | OVCAR-4 ovarian 7.17% | SK-OV-3 ovarian -2.36% | IGROV1 ovarian 5.65% | OVCAR-3 ovarian 6.35%

c1ccc(-c2[nH]c3ccccc3c2-c2ccccc2)cc1
inactive: EKVX NSCLC 77.1% | SN12C renal 91.8% | UO-31 renal 88.6% | TK-10 renal 107% | ACHN renal 93.2% | A498 renal 92.8% | CCRF-CEM leukemia 47.6% | MOLT-4 leukemia 66.2% | SR leukemia 88.6% | RPMI-8226 leukemia 32.6% | OVCAR-5 ovarian 91.8% | OVCAR-4 ovarian 78% | SK-OV-3 ovarian 95% | IGROV1 ovarian 120% | OVCAR-3 ovarian 96.1% | HS 578T breast 106% | NCI/ADR-RES ovarian 95.7%

C1=C\CCCCN2CC[C@H]3[C@H](CCCC/C=C\CCCN4C[C@@H](CCCCC/1)C[C@@H]3C4)C2
active: A498 renal -11.8% | IGROV1 ovarian -11.3% | HS 578T breast 9.63%
inactive: EKVX NSCLC 108% | SN12C renal 81.2% | UO-31 renal 14.6% | TK-10 renal 109% | ACHN renal 23.4% | OVCAR-8 ovarian 77.4% | OVCAR-5 ovarian 87.6% | OVCAR-4 ovarian 74.2% | SK-OV-3 ovarian 83.9% | OVCAR-3 ovarian 49.1% | NCI/ADR-RES ovarian 77.5%

O=c1[nH]cnc2nc[nH]c12
active: MOLT-4 leukemia -45.9%
inactive: EKVX NSCLC 81.6% | SN12C renal 96.7% | UO-31 renal 94.2% | TK-10 renal 115% | ACHN renal 103% | A498 renal 87.9% | CCRF-CEM leukemia 120% | SR leukemia 48.8% | RPMI-8226 leukemia 93.5% | OVCAR-8 ovarian 76.9% | OVCAR-5 ovarian 98.5% | OVCAR-4 ovarian 94.5% | SK-OV-3 ovarian 121% | IGROV1 ovarian 109% | OVCAR-3 ovarian 174% | HS 578T breast 123% | NCI/ADR-RES ovarian 97.8%

CC(=O)OC1Oc2cc(C)c(C)cc2-c2oc(=O)c(-c3cc4ccccc4oc3=O)cc21 (stereo not given)
inactive: EKVX NSCLC 115% | SN12C renal 114% | UO-31 renal 96.2% | TK-10 renal 156% | ACHN renal 71.9% | A498 renal 75% | OVCAR-8 ovarian 101% | OVCAR-5 ovarian 97.6% | OVCAR-4 ovarian 97.2% | SK-OV-3 ovarian 89.4% | IGROV1 ovarian 73.8% | HS 578T breast 423% | NCI/ADR-RES ovarian 94.7%
